Assays:
[1] = molecular target: Tyrosine-protein kinase SYK (Homo sapiens) (UniProt P43405); details: at 10 µM
[2] = molecular target: T1, Mitogen-activated protein kinase kinase kinase 7 (Homo sapiens) (UniProt O43318); details: at 1 µM
T1 sequence (whole entry): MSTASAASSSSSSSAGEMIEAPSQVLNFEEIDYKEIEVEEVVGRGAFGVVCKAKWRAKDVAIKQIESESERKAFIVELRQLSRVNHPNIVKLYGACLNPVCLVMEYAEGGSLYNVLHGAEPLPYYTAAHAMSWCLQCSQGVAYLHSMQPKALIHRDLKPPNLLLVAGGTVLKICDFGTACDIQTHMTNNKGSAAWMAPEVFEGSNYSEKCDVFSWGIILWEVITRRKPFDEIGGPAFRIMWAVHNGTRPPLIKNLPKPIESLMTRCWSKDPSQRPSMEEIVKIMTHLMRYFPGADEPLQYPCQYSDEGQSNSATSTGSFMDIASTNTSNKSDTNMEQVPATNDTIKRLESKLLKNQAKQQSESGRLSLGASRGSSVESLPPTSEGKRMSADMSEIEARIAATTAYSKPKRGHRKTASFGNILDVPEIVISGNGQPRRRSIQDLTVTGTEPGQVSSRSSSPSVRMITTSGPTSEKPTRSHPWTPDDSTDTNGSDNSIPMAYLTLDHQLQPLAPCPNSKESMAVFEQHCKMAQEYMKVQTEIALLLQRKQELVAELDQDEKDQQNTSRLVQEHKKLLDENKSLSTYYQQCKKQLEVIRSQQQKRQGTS

[3] = molecular target: T1, Mitogen-activated protein kinase kinase kinase 7 (Homo sapiens); details: at 10 µM
[4] = molecular target: T2, Serine/threonine-protein kinase TAO1 (Homo sapiens) (UniProt Q7L7X3); details: at 1 µM
T2 sequence (whole entry): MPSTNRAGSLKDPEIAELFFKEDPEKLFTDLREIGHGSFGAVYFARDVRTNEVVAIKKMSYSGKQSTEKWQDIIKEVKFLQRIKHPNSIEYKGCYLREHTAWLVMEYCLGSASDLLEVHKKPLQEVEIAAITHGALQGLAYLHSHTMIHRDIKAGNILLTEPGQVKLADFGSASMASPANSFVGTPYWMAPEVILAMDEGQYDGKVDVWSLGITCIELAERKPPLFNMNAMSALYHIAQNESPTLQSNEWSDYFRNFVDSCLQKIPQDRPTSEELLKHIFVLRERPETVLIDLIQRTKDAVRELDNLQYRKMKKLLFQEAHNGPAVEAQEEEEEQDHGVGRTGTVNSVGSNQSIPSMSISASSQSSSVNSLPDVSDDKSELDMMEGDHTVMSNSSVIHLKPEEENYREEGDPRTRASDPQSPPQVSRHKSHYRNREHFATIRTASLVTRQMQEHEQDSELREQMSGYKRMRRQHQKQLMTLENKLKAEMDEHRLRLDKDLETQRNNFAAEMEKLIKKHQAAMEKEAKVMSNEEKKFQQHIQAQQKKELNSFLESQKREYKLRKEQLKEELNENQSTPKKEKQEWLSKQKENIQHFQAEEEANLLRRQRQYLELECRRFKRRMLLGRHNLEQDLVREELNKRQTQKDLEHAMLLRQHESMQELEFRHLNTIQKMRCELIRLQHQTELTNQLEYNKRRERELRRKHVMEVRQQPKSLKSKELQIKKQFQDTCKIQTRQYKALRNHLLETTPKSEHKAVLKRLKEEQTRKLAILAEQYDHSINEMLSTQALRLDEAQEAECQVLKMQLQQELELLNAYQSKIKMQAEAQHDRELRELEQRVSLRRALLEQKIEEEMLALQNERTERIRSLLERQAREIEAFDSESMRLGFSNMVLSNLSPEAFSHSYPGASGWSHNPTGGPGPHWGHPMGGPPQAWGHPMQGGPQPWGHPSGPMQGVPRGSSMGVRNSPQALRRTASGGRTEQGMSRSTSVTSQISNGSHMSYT

[5] = molecular target: T2, Serine/threonine-protein kinase TAO1 (Homo sapiens); details: at 10 µM
[6] = molecular target: T3, Serine/threonine-protein kinase TAO2 (Homo sapiens) (UniProt Q9UL54); details: at 1 µM
T3 sequence (whole entry): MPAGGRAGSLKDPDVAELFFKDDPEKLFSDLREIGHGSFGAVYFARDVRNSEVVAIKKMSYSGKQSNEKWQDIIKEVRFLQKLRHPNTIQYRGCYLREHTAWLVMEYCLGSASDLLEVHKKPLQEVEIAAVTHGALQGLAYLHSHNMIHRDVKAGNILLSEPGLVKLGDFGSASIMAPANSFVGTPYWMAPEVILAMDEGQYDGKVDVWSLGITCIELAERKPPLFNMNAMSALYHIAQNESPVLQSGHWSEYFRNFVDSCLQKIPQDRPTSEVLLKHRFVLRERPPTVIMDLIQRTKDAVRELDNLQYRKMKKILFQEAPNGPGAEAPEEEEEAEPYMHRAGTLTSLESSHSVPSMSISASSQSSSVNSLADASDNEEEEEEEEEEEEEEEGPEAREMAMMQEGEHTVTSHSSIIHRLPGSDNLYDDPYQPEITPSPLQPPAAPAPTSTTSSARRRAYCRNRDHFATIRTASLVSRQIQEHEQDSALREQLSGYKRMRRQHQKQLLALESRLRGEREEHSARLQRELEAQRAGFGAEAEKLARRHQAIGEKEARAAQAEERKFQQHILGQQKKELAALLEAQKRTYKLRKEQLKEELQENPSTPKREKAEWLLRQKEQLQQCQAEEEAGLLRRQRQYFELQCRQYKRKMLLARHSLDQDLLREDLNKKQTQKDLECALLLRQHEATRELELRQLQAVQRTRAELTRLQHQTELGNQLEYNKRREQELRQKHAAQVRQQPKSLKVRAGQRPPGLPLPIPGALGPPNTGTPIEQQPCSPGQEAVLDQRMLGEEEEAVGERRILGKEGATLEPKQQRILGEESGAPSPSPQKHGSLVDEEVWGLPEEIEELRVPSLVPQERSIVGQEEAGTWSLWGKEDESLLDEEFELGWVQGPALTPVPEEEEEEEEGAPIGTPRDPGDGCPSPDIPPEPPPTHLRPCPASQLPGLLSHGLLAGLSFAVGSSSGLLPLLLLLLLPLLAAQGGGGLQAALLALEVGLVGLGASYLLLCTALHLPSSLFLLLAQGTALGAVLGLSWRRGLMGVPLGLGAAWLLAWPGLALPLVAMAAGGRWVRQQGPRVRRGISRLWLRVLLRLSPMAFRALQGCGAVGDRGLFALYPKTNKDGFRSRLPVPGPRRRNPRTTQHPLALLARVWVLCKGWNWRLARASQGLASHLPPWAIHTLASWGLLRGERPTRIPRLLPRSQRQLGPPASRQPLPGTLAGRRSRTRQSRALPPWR

[7] = molecular target: T3, Serine/threonine-protein kinase TAO2 (Homo sapiens); details: at 10 µM
[8] = molecular target: T4, Serine/threonine-protein kinase TAO3 (Homo sapiens) (UniProt Q9H2K8); details: at 1 µM
T4 sequence (whole entry): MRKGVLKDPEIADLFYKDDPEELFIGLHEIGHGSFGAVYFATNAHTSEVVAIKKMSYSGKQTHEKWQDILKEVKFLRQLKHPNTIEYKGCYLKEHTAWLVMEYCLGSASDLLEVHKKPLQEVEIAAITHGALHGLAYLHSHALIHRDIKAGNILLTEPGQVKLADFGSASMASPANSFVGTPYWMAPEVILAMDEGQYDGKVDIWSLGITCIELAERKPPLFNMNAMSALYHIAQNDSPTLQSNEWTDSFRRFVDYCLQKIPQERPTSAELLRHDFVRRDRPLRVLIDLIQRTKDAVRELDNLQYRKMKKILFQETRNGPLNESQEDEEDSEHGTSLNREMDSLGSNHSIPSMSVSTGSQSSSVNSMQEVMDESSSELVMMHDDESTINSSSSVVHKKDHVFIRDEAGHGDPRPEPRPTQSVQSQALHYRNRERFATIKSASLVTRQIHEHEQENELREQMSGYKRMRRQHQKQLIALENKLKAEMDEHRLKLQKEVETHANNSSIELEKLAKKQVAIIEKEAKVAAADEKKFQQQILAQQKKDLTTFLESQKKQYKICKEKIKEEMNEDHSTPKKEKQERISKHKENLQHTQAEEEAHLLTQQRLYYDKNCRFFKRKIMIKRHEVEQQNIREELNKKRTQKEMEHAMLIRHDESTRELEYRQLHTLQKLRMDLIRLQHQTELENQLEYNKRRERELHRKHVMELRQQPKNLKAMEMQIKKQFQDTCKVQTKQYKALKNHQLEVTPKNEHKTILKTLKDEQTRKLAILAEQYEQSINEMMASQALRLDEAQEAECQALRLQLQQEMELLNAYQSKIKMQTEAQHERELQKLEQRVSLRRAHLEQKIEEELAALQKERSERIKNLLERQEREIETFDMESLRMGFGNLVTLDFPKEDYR

**Q.** With `O=C1Nc2ccc(Cl)cc2/C1=C/c1cc(Cl)c(O)c(Cl)c1` as the compound, how does the residual activity [1] read?
**A.** 56%

**Q.** What about the residual activity [2] of the same compound?
**A.** 83%

**Q.** What about the residual activity [3] of the same compound?
**A.** 75%

**Q.** And the residual activity [4]?
**A.** 62%

**Q.** And the residual activity [5]?
**A.** 35%

**Q.** What about the residual activity [6] of the same compound?
**A.** 72%

**Q.** What about the residual activity [7] of the same compound?
**A.** 58%

**Q.** And the residual activity [8]?
**A.** 61%

— ChEMBL document CHEMBL2218924, “A broad activity screen in support of a chemogenomic map for kinase signalling research and drug discovery” (Biochem J, 2013)
